Experimental data published in PubChem BioAssay.
Several values for one entry are separate records, joined by “and”; a condition that tells them apart may be missing. Identical values can stand only once. Activity calls are given as the source filed them. No rule for the calls is given here.

Legend:
[1] = test system: Botulinum neurotoxin type F light chain protease (Clostridium botulinum); assay: Clostridium botulinum type F light chain protease inhibitors, microsphere substrate cleavage, validation (AID 588459); settings: multiplex microsphere protease substrate cleavage assay, flow cytometry; at 10 µM; active compounds read high
[2] = biological target: Botulinum neurotoxin type A (Clostridium botulinum) (UniProt P0DPI0); assay: BoNT/A light chain protease inhibitors, biochemical, multiplex microsphere flow cytometry, validation set (AID 588460); settings: at 10 µM, active compounds read high
Sequence of Botulinum neurotoxin type A (Clostridium botulinum) (P0DPI0 whole entry, looked up): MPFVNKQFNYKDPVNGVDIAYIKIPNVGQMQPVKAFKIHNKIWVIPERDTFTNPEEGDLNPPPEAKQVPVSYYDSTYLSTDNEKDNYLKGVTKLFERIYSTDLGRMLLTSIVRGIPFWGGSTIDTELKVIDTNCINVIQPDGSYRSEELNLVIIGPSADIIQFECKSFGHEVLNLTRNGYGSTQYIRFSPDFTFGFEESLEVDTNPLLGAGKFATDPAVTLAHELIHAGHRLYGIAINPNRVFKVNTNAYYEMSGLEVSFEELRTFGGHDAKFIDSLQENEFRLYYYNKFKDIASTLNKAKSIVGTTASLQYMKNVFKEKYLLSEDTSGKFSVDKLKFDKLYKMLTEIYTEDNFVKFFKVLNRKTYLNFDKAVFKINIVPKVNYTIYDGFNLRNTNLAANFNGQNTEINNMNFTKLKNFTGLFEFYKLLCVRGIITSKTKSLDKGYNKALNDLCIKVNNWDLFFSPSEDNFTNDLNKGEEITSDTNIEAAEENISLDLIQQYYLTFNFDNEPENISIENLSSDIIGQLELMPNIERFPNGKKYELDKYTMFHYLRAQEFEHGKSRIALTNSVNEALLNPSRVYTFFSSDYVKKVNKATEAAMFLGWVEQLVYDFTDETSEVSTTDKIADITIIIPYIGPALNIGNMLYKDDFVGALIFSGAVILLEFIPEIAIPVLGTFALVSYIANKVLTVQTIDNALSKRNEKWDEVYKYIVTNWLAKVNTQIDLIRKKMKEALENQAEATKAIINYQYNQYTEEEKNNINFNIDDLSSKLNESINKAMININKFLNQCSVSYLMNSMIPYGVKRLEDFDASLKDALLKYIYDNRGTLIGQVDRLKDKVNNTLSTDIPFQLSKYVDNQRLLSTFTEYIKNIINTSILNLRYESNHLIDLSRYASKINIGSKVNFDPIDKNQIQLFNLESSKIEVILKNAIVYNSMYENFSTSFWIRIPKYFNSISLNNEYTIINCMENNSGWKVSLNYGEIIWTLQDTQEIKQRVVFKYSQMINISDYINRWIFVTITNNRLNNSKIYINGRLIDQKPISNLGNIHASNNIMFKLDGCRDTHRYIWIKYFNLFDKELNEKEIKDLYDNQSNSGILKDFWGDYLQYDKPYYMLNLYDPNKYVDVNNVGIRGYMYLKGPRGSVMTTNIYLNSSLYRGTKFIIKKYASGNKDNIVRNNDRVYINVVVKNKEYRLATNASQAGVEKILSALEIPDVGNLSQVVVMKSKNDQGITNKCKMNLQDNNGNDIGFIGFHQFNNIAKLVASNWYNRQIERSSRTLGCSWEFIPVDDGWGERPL

[3] = biological target: Lethal factor (Bacillus anthracis) (UniProt P15917); assay: Bacillus anthracis lethal factor inhibition, microsphere flow cytometry protease assay, validation at 10 µM (AID 588461); settings: multiplex microsphere protease cleavage assay, active compounds read high
Sequence of Lethal factor (Bacillus anthracis) (P15917 whole entry, looked up): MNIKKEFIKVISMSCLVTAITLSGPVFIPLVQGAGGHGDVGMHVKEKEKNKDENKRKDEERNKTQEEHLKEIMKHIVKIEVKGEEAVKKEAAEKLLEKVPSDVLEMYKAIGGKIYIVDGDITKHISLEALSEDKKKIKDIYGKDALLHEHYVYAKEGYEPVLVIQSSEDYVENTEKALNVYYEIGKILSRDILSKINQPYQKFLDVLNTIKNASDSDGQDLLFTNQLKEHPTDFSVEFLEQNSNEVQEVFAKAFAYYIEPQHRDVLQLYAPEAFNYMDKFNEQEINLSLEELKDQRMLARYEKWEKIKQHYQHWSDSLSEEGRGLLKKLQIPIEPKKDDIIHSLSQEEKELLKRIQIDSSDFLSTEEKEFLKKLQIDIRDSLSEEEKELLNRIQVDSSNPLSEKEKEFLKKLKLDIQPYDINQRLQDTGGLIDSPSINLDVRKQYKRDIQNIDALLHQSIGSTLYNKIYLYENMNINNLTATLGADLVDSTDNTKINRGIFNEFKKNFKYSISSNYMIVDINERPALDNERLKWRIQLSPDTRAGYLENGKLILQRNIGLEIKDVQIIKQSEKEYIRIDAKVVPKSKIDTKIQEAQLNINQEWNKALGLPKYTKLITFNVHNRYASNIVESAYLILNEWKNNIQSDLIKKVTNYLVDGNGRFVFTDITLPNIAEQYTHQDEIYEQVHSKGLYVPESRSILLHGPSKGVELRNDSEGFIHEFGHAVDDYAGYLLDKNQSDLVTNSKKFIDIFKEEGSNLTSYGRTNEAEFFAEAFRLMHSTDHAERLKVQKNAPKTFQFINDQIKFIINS

Measured: inhibition

O=C(Cc1ccccc1[N+](=O)[O-])NCc1ccncc1
inactive: [1] -3.6% | [2] 0.9% | [3] -5.4%

CCOc1ccc(CC2c3cc(OCC)c(OCC)cc3CCN2C(=O)CN2CCN(C)CC2)cc1OCC (centres undefined)
inactive: [1] -5.9% | [2] -1.4% | [3] 7.9%

CN1C(=O)C(O)(CC(=O)c2ccccc2O)c2cc(Br)ccc21 (centres undefined)
inactive: [1] 3.2% | [2] -0.1% | [3] -5.4%

CC(=O)CC(c1ccc([N+](=O)[O-])cc1)c1c(O)c2ccccc2oc1=O (centres undefined)
inactive: [1] 0.7% | [2] 0.2% | [3] -1.2%

CSCC[C@H](NC(=O)OC(C)(C)C)C(=O)N1CCC(C(=O)N[C@@H](C)C(=O)O)CC1
inactive: [1] -3.4% | [2] 0.4% | [3] -4.2%

COc1ccc(-c2nc3c(=O)n(C)c(=O)[nH]c3n2CCc2ccccc2)cc1
inactive: [1] 1.2% | [2] 0.2% | [3] -1.2%

COc1cccc2c1C(=O)O/C2=C/c1ccc2c(c1)OCO2
inactive: [1] -0.9% | [2] -0.8% | [3] 2.1%

O=C(COc1cc(O)c2c(=O)c3ccccc3oc2c1)OCc1ccccc1
inactive: [1] 1.4% | [2] 0.2% | [3] 1.6%

Oc1ccc(Oc2ncc(Cl)cc2Cl)cc1
inactive: [1] 1.4% | [2] -0.7% | [3] -2.9%

Nc1c(C(=O)c2ccccc2)oc2ccccc12
inactive: [1] 1.8% | [2] 1% | [3] -7.3%

CC1(C)CC(=O)c2cc(O)ccc2O1
inactive: [1] 2% | [2] 0.1% | [3] -2.1%

COc1ccc(CC(=O)N2CC3(C)CC2CC(C)(C)C3)cc1OC (centres undefined)
inactive: [1] -2.6% | [2] -1.4% | [3] -0.4%

Cc1ccc(C(=O)NCCNC(=O)c2ccccc2)cc1
inactive: [1] 1.3% | [2] 0.3% | [3] -1.4%

CCN(CC)CC(=O)Nc1c(C)cccc1C
inactive: [1] 2.8% and -0.5% | [2] 0.5% and -2.3% | [3] -6.6% and -3.8%

CC12CN3CC(C)(CN(C1)C3c1ccc(Cl)cc1Cl)C2=O (centres undefined)
inactive: [1] -0.6% | [2] 0.5% | [3] 0.1%

COc1ccc(C2(CCN=Cc3ccc(N(C)C)cc3)CCOC(C)(C)C2)cc1 (centres undefined)
inactive: [1] 9.1% | [2] 1.6% | [3] -2%

Nc1nc(SCc2ccc([N+](=O)[O-])cc2)c2ncn(C3OC(CO)C(O)C3O)c2n1 (centres undefined)
inactive: [1] 0.3% | [2] 1% | [3] 5%

COc1cc(C2C(C(=O)c3ccc(C)o3)=C(O)C(=O)N2Cc2cccnc2)ccc1O (centres undefined)
inactive: [1] 1.8% | [2] -0.4% | [3] -0.1%
